According to PubChem BioAssay:
For part of these data: Potency and affinity values are given separately. Active and inactive are the calls of the source.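 How the source made its calls, unless noted: active means primary screen inhibitor hit that blocks the TRPC4 channel at some tested dose, yielding a dose curve; inactive means the rest.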

Key:
[1] = tested on: TRPC4 beta (transient receptor potential cation channel C4), mouse; experiment: TRPC4 cation channel opening, retest – cell-based, Fluo4 calcium, HEK293 TRPC4beta/mu-opioid, duplicates, 10 µM, confirmation (AID 2426;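 active means fluorescence ratio normalized to control raised more than 50% in primary screen plus both repeat runs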); conditions: Fluo4 calcium fluorescence, at 10 µM; active compounds read high
[2] = tested on: transient receptor potential cation channel C4 beta (TRPC4), mouse; experiment: TRPC4 cation channel opening, second retest – cell-based, second round, Fluo4, HEK293 TRPC4beta/mu-opioid, 1 µM, confirmation (AID 2461;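 active means primary screen active and over 50% activation in each of two duplicate runs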); conditions: Fluo4 calcium fluorescence, at 1 µM; active compounds read high
[3] = tested on: TRPC4 (transient receptor potential cation channel C4 beta), mouse; experiment: potentiation of DAMGO EC20 TRPC4 response – cell-based, second round, Fluo-4, HEK293 TRPC4beta/mu-opioid, 1 µM, confirmation (AID 2554;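 active means primary screen hit whose fluorescence ratio, in both repeats, exceeds the weak agonist control mean by 3 SD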); conditions: DAMGO EC20, Fluo-4 calcium flux, at 1 µM; active compounds read high
[4] = tested on: TRPC4 beta (transient receptor potential cation channel C4), mouse; experiment: potentiation of DAMGO EC20 TRPC4 response – cell-based, Fluo-4, HEK293 TRPC4beta/mu-opioid, confirmation (AID 2555;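 active means primary screen hit whose calcium fluorescence ratio, in both repeats, exceeds the weak agonist control mean by 3 SD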); conditions: DAMGO EC20, Fluo-4 calcium flux, at 10 µM; active compounds read high
[5] = target: Short transient receptor potential channel 4 (Mus musculus) (UniProt Q9QUQ5); experiment: blockers of DAMGO-evoked TRPC4 calcium flux – cell-based, Fluo4, HEK293 TRPC4beta/mu-opioid, confirmation (AID 2636;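 active means calcium signal cut by more than 3 SD below the full-agonist control yet still positive, in both repeats and the earlier primary screen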); conditions: at 10 µM; active compounds read high
Chain of Short transient receptor potential channel 4 (Mus musculus) (Q9QUQ5 whole entry, looked up): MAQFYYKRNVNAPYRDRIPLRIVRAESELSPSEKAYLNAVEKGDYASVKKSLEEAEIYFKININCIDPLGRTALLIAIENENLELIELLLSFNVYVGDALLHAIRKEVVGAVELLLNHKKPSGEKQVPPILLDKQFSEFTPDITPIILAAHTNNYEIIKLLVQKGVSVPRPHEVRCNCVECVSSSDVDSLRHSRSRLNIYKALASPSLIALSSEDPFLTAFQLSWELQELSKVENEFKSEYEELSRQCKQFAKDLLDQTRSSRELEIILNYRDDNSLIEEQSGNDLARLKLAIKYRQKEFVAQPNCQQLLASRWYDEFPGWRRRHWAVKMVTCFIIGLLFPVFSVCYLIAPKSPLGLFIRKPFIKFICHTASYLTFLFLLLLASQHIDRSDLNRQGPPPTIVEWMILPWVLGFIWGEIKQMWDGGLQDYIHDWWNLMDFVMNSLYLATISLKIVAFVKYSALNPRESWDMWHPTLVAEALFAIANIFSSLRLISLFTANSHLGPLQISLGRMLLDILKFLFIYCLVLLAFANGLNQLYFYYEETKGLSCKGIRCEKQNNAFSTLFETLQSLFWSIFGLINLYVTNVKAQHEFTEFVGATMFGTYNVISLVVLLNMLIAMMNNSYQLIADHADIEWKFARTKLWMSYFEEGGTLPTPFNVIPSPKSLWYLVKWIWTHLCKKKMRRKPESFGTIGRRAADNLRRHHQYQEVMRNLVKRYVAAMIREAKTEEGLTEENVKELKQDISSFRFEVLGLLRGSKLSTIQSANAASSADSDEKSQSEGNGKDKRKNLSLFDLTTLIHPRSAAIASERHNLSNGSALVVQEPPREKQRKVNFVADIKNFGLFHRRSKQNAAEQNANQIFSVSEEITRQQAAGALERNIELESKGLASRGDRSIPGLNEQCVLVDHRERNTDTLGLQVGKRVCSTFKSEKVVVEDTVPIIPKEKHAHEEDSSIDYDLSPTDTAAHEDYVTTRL

[6] = target: Short transient receptor potential channel 4 (Mus musculus) (UniProt Q9QUQ5); experiment: blockers of DAMGO-evoked TRPC4 calcium flux – cell-based, second round, Fluo4, HEK293 TRPC4beta/mu-opioid, 1 µM, confirmation (AID 2637;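 active means calcium signal ratio cut to more than 3 SD under the fully stimulated control mean yet still positive, in both repeats and the primary screen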); conditions: at 1 µM; active compounds read high
[7] = target: Short transient receptor potential channel 4 (Mus musculus) (UniProt Q9QUQ5); experiment: calcium entry via TRPC4 opening agents – cell-based, HEK293 TRPC4/mu-opioid, Fluo-4 calcium, dose response (AID 434937;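 active means primary screen activator hit with a dose response curve and TRPC4 channel activation at any tested dose; inactive means no activation, no dose response, or not a primary hit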)
[8] = target: Short transient receptor potential channel 4 (Mus musculus) (UniProt Q9QUQ5); experiment: potentiation of DAMGO-evoked TRPC4 calcium signal – cell-based, HEK293 TRPC4/mu-opioid, Fluo-4 calcium, EC20 DAMGO, dose response (AID 434941;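 active means earlier screen potentiator hit that boosts the TRPC4 ion channel at some dose, with a dose response; inactive means no potentiation, no dose response, or not a prior hit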;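 further: calcium entry triggered by an EC20 dose of DAMGO at the co-expressed mu-opioid receptor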)
[9] = target: Short transient receptor potential channel 4 (Mus musculus) (UniProt Q9QUQ5); experiment: block of DAMGO-driven TRPC4 calcium entry – cell-based, HEK293 TRPC4/mu-opioid, Fluo-4 calcium, dose response (AID 434942)
[10] = target: Short transient receptor potential channel 6 (Mus musculus) (UniProt Q61143); experiment: TRPC6 blockade by TRPC4 inhibitor hits – cell-based, HEK293, membrane potential dye, duplicate, selectivity assay for TRPC4 inhibitor project, confirmation (AID 434948;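 active means active in primary screen and both duplicates, each dropping signal beyond three positive-control SD with fluorescence still positive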); conditions: HEK293 TRPC6, membrane potential dye fluorescence, at 10 µM, stimulated with maximal-effect acetylcholine; active compounds read high
Chain of Short transient receptor potential channel 6 (Mus musculus) (Q61143 whole entry, looked up): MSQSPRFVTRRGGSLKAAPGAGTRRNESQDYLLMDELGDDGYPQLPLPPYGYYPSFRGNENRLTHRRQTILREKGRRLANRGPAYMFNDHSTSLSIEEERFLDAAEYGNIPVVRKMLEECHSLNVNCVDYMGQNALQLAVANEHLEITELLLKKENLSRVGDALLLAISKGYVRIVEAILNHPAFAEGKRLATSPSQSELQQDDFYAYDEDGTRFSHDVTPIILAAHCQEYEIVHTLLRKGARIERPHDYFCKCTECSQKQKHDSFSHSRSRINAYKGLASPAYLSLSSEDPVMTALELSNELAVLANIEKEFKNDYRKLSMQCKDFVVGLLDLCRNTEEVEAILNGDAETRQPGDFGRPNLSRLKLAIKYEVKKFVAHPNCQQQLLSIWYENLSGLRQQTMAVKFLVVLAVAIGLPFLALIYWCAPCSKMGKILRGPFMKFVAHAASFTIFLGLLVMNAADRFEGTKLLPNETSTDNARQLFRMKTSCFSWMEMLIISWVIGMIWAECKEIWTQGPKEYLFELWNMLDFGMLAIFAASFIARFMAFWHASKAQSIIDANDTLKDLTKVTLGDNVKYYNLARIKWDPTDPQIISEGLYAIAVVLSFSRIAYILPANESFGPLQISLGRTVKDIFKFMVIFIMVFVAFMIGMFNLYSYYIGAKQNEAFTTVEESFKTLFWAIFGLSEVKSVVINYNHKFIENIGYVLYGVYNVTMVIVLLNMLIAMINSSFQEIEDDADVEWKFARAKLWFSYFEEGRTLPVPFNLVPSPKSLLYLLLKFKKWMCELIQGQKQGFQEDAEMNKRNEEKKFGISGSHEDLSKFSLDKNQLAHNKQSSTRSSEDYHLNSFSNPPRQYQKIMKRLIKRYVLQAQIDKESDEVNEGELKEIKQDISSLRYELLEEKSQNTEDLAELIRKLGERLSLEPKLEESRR

[11] = target: Short transient receptor potential channel 6 (Mus musculus) (UniProt Q61143); experiment: TRPC6 opening by TRPC4 activator hits – cell-based, HEK293, membrane potential dye, duplicate, selectivity assay for TRPC4 activator project, confirmation (AID 434950;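 active means membrane potential signal rise above negative control mean plus 3 SD in both duplicates, also active in the earlier TRPC4 screen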); conditions: HEK293 TRPC6, membrane potential fluorescence, at 10 µM; activation: active compounds read high; outcome: activation
[12] = target: Short transient receptor potential channel 6 (Mus musculus) (UniProt Q61143); experiment: positive modulators of mouse TRPC6 channel – HEK293 cells, membrane potential dye, duplicate, selectivity assay for TRPC4 potentiator project, confirmation (AID 434952;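 active means compound raising the membrane signal above positive-control mean plus 3 SD in both repeats, and a primary screen hit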); conditions: HEK293 TRPC6, membrane potential dye fluorescence, at 10 µM, maximal acetylcholine added after compound; active compounds read high
[13] = target: Short transient receptor potential channel 4 (Mus musculus) (UniProt Q9QUQ5); experiment: calcium flux activators in TRPC4/5HT1a cells, counter-screen for TRPC4 activator project, cell-based, second counter screen, HEK293 TRPC4/5HT1a, Fluo-4 (AID 434977;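 active means calcium signal rise above buffer-control mean plus 5 SD in both duplicates, and also a hit in the primary screen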); conditions: Fluo-4 calcium flux, at 10 µM; active compounds read high
[14] = serotonin-gated TRPC4 signal block – cell-based, second counter screen, HEK293 TRPC4/5HT1a, Fluo-4, counter-screen for TRPC4 inhibitor project, confirmation (AID 434978;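 active means primary screen active whose calcium signal fell more than 3 SD beyond the full-serotonin control mean in both duplicate plates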;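 on outcome: serotonin given first at submaximal then at maximal dose after compound preincubation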); conditions: Fluo-4 calcium flux, at 10 µM, serotonin added to trigger calcium flux; active compounds read high
[15] = tested on: TRPC4 (mouse), co-expressed with 5HT1a in HEK293; experiment: enhancement of serotonin-evoked TRPC4 response – cell-based, second counter screen, HEK293 TRPC4/5HT1a, Fluo-4, counter-screen for TRPC4 potentiator project, confirmation (AID 434979;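 active means signal rise over 3 SD above mean of control wells given weak agonist, in both repeats and first screen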); conditions: Fluo-4 calcium flux, at 10 µM, serotonin added at its EC20 dose; active compounds read high
[16] = nonspecific calcium rise without TRPC4 – cell-based, HEK293 mu-opioid receptor line, counter-screen for TRPC4 activator project, confirmation (AID 449723;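 active means hit in primary screen, with calcium signal over 5 SD above buffer well mean in both duplicates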;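 further: counter screen cells carry the mu-opioid receptor alone and lack TRPC4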); conditions: HEK293 mu-opioid cells, Fluo-4 calcium fluorescence, at 10 µM; active compounds read high
[17] = nonspecific potentiation of DAMGO calcium response – cell-based, HEK293 mu-opioid receptor line, counter-screen for TRPC4 allosteric potentiator project, confirmation (AID 449724;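 active means calcium signal rise more than 3 SD above the low-dose agonist control mean, in both duplicate plates and the primary screen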); conditions: HEK293 mu-opioid receptor cells, Fluo-4 calcium flux, at 10 µM, compound added before EC20 DAMGO stimulus; active compounds read high

CC(OC(=O)Cn1cnc2c1c(=O)n(C)c(=O)n2C)C(=O)Nc1ccc(Cl)cc1 (stereo not drawn)
inactive: outcome [1] | outcome [2] | outcome [3] | outcome [4] | outcome [5] | outcome [6] | outcome [7] | outcome [8] | outcome [9] | outcome [10] | outcome [11] | outcome [12] | outcome [13] | outcome [14] | outcome [15] | outcome [16] | outcome [17]

CCCN1CCN(C(=S)NCc2ccc(Cl)cc2)CC1
inactive: outcome [1] | outcome [2] | outcome [3] | outcome [5] | outcome [6] | outcome [7] | outcome [8] | outcome [9] | outcome [10] | outcome [11] | outcome [12] | outcome [13] | outcome [14] | outcome [16] | outcome [17]
active: potentiation [4] 8% | potentiation [15] 19.3%

Cc1ccc(C[n+]2cccc(-c3ccccc3)c2)c(C)c1
inactive: outcome [1] | outcome [2] | outcome [3] | outcome [4] | outcome [5] | outcome [6] | outcome [7] | outcome [8] | outcome [9] | outcome [10] | outcome [11] | outcome [12] | outcome [13] | outcome [14] | outcome [15] | outcome [16] | outcome [17]

CCN(CC)CCn1c(=N)n(CC(O)COc2cccc(C)c2)c2ccccc21 (stereo not drawn)
inactive: outcome [1] | outcome [2] | outcome [3] | outcome [4] | outcome [6] | outcome [7] | outcome [8] | outcome [9] | outcome [10] | outcome [11] | outcome [12] | outcome [13] | outcome [15] | outcome [16] | outcome [17]
active: inhibition [5] 88% | inhibition [14] 6.72%

Cc1cccc(N2CCN(C(=O)C3(S(=O)(=O)c4ccc(Cl)cc4)CC3)CC2)c1C
inactive: outcome [1] | outcome [2] | outcome [3] | outcome [5] | outcome [6] | outcome [7] | outcome [8] | outcome [9] | outcome [10] | outcome [11] | outcome [12] | outcome [13] | outcome [14] | outcome [16] | outcome [17]
active: potentiation [4] 13% | potentiation [15] 15.1%

O=c1c2ccccc2nc(COc2ccccc2)n1/N=C/c1cc([N+](=O)[O-])ccc1O
inactive: outcome [1] | outcome [2] | outcome [5] | outcome [6] | outcome [7] | outcome [8] | outcome [9] | outcome [10] | outcome [11] | outcome [12] | outcome [13] | outcome [14] | outcome [16] | outcome [17]
active: potentiation [3] 11% | potentiation [4] 23% | potentiation [15] 10.5%

COc1ccc(C(=O)c2no[n+]([O-])c2C(=O)c2ccc(OC)cc2)cc1
active: potentiation [3] 9% | potentiation [4] 50% | potentiation [15] 51.2%
inactive: outcome [1] | outcome [2] | outcome [5] | outcome [6] | outcome [7] | outcome [8] | outcome [9] | outcome [10] | outcome [11] | outcome [12] | outcome [13] | outcome [14] | outcome [16] | outcome [17]

CCOC(=O)c1ccc(NC(=S)N2CCSC2c2ccc(Cl)cc2)cc1 (stereo not drawn)
inactive: outcome [1] | outcome [2] | outcome [3] | outcome [5] | outcome [6] | outcome [7] | outcome [8] | outcome [9] | outcome [10] | outcome [11] | outcome [12] | outcome [13] | outcome [14] | outcome [16] | outcome [17]
active: potentiation [4] 21% | potentiation [15] 26.4%

Cc1ccc(Nc2nc3ccccc3[nH]2)nc1
inactive: outcome [1] | outcome [2] | outcome [3] | outcome [4] | outcome [5] | outcome [6] | outcome [7] | outcome [8] | outcome [9] | outcome [10] | outcome [11] | outcome [12] | outcome [13] | outcome [14] | outcome [15] | outcome [16] | outcome [17]
